A selection: hits, their analogues and other compounds. The true share with any hit is near 12%.
Shiga inhibitor: A qHTS for Small Molecule Inhibitors of Shiga Toxin | inhibition, % at 38.7 µM | Vero cells, Shiga toxin protein synthesis inhibition reporter | 9.2% of 290,000 active; in the data active means inhibition mostly above about 28%, no sharp cut-off; inactive means mostly below about 43%; further: 0% is about no effect
Sm TGR inh: qHTS Assay for the Inhibitors of Schistosoma Mansoni Peroxiredoxins | Schistosoma mansoni thioredoxin glutathione reductase (TGR), Q962Y6 | purified TGR, DTNB reduction, TNB absorbance 405 nm | Potency, µM (top dose mostly 114 µM), for inactives: top-dose activity change, negative = inhibition, hits mostly inhibitors | 3% of 360,000 active; active means well fitted inhibition curve with a large enough effect; inconclusive means small, poorly fitted or top-dose-only effect; inactive means no such curve, though single readings can be large or run the other way; further: potency means the concentration at half of the fitted maximal effect; on the % scale 0 is the no-effect control and ±100 the full control effect; nearly all actives have a fitted effect of over 60% in size
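First, TGR (20 nM dispensed) and NADPH were mixed with compound. Second, a 15 min room-temperature incubation followed. Third, further NADPH and then DTNB were added to start the reaction. Finally, TNB absorbance was monitored kinetically.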
FMDV antiviral: High Throughput Screening for Foot and Mouth Disease Virus Antivirals. FMDV antiviral cell-based qHTS. Potency, µM (highest dose often 57.9 µM), for inactives: at the top dose activity change, negative = inhibition, usual class: inhibitors. 1.2% of 410,000 active; calls by dose curve; tested in HEK293T cells; further: read-out not given here; potency means the concentration at half of the fitted maximal effect; on the % scale 0 is the no-effect control and ±100 the full control effect; nearly all actives have a fitted effect of over 45% in size
CHX counter: Cycloheximide Counterscreen for Small Molecule Inhibitors of Shiga Toxin; max response, %; 12% of 300,000 active; cell reporter, cycloheximide protein synthesis inhibition counterscreen; in the data active means max response mostly above about 13%, no sharp cut-off; inactive means mostly below about 14%; further: read at 38.3 µM for the half of the compounds with a filed dose; 0% is about no effect
An asterisk follows results filed as active; ? = inconclusive; / = no result shown; + = active, no number.

SMILES	Shiga inhibitor	Sm TGR inh	FMDV antiviral	CHX counter
CCOc1ccccc1OCCn1nnc2ccccc21	22.2	-3.4%	-11.0%	8.4
COC(=O)c1ccc(COc2ccc(/C=N/Nc3cccc(C(=O)O)c3)cc2)cc1	108.8*	?	-28.7%	83.8*
Cc1ccccc1C(=O)NC(=S)Nc1ccccc1C(=O)O	15.1	31.4%	19.8%	10.3
CCN(CC)S(=O)(=O)c1ccc(C(=O)/C=C/c2ccc(-c3ccc([N+](=O)[O-])cc3)o2)cc1	0.9	15.8µM*	-10.8%	-2.5
O=S1(=O)CCC(NC2CCCC2)C1 (centres undefined)	-2.4	-13.1%	-6.7%	-1.6
Cc1nnc(C)n1/N=C/c1c(O)ccc2ccccc12	-1.9	28.2µM*	-6.4%	-4.5
Cc1cccc(C(=O)n2c(=S)nc3ccccn32)c1	83.1*	6.9%	-46.1%	29.3*
CN(C)c1ccc(N=Nc2nccs2)cc1	/	/	-68.3%	/
CCCCCOC(=O)c1[nH]c2c(c1C)C(=O)C(C(=O)OC)C(C)C2 (centres undefined)	38.2	-18.1%	-20.4%	26.0*
Cc1cccn2c(=O)c3cc(C#N)c(=O)n(-c4nnc(SCc5ccc(F)cc5)s4)c3nc12	/	-3.5%	-10.6%	/
COc1ccc(-c2noc(CSc3nc(N)cc(=O)[nH]3)n2)cc1OC	/	9.9%	?	/
COc1cccc(N2CCN(C(=O)c3cc4c(=O)n(Cc5cccs5)ccc4nc3C)CC2)c1	/	1.9%	?	/
O=C(Cc1ccc(Cl)cc1)Nc1ccc2nn(-c3ccccc3)nc2c1	/	2.2%	7.1%	/
CN=Cc1nc(-c2ccccc2)oc1O	+	?	-6.5%	29.8*
COc1ccc(NC(=O)Cc2c(C(=O)O)[nH]c3ccccc23)cc1OC	/	-0.3%	-9.2%	/
O=C(O)c1cccc(N/N=C/c2ccc(OC(F)(F)F)cc2)c1	137.7*	6.6%	25.1µM*	77.1*
c1ccc2c(c1)CC/C2=N/Nc1nc2ccccc2[nH]1	118.8*	-3.4%	-35.1%	46.6*
CSc1ccccc1OCc1cc(C(=O)NCc2cnc(C)cn2)no1	-5.1	-21.6%	0.3%	6.8
CCN1C(C(=O)c2ccccc2)=C(OC(=O)COc2ccccc2)c2ccccc2S1(=O)=O	/	15.8µM*	-7.7%	/
O=C(Cn1cnc2sc(-c3ccccc3)cc2c1=O)NCc1ccco1	19.6	12.6µM*	0.0%	7.4
Nc1ccc(Cl)c(Cl)c1	/	/	10.3%	/
CC(=O)c1cccc(NC(=O)Nc2sc3nc4n(c(=O)c3c2C)CCC(C)CC4)c1 (centres undefined)	/	5.3%	-16.8%	/
CCCN1CCN(CCCNC(=O)Cn2c(-c3cccs3)cc3cc(Cl)ccc32)CC1	/	-3.8%	-22.9%	/
CCOc1ccc(OCc2cccc(C(=O)O)c2)cc1	40.5	-6.2%	0.891µM*	17.7*
Cc1cc(C)nc(CCNC(=O)c2cc(COc3c(C)cccc3C)on2)n1	-18.3	-0.1%	5.2%	16.1*
SMILES	Shiga inhibitor	Sm TGR inh	FMDV antiviral	CHX counter
COC(=O)c1ccc2nc(NC(=O)C(C)C)sc2c1	97.9*	20.4%	7.2%	51.9*
O=C1CSC(c2ccncc2)N1Cc1ccco1 (centres undefined)	-16.0	22.4µM*	2.8%	-8.1
CS(=O)(=O)NN1C(=O)c2ccccc2NC1c1cccc(O)c1 (centres undefined)	-3.7	0.5%	4.1%	-4.1
COC(=O)c1ccc2nc(C(F)(F)F)[nH]c2c1	11.0	-1.5%	-3.6%	16.8*
CSc1ccccc1OCc1cc(C(=O)NCCN2CCCC(O)C2)no1 (centres undefined)	-6.7	-10.3%	-6.6%	9.9
c1ccc(-n2nnnc2SCc2cn3ccccc3n2)cc1	8.4	0.7%	11.1%	5.1
CCOc1ccc(Nc2nc3ccccc3n3nnnc23)cc1	99.8*	-0.4%	7.5%	59.0*
COc1ccc(CCNC(=O)C(=O)NCCC2CCCCN2S(=O)(=O)c2cccs2)cc1 (centres undefined)	/	-1.5%	31.6µM*	/
CCOc1cccc(C2c3[nH]c4ccccc4c3CCN2C(=O)Cc2cccc(OCC)c2OCC)c1 (centres undefined)	/	-2.8%	-7.0%	/
COc1ccc(-c2cn3nc(SCC(=O)Nc4ccccc4F)ccc3n2)cc1	/	-1.9%	0.0%	/
CO/N=C/CC(=O)c1ccc(-c2ccccc2)cc1	69.7	/	9.4%	18.0*
Cc1ncc2c(c1CNC(=O)c1ccc3c(c1)OCO3)CCN(C(=O)c1cnsn1)C2	/	/	6.2%	/
COCCCNC(=S)N/N=C/c1ccc(O)cc1	14.8	-34.1%	0.3%	-0.2
O=C1COCCN1	2.6	/	/	-0.8
O=C(O)c1cccc(N/N=C/c2cccs2)c1	147.0*	-7.4%	2.24µM*	83.6*
CC(=O)N/C(=C/c1ccc2c(c1)OCO2)C(=O)O	7.8	13.7%	9.2%	0.7
CC1(C)CC(=O)c2sc(NS(=O)(=O)Cc3ccccc3)nc2C1	41.3*	60.8%	56.0%	26.8*
Cc1ccc(CNC(=O)c2c[nH]n3c(=O)c(Cc4ccc(Cl)cc4)c(C)nc23)cc1	/	0.1%	-9.2%	/
CC1CCN(C(=O)Cn2cc(SCC(=O)NCc3ccccc3Cl)c3ccccc32)CC1	/	8.8%	-12.6%	/
CCOC(=O)c1sc2nc(SC)nc(-c3ccc(Cl)cc3)c2c1N	-10.2	-1.4%	3.3%	5.4
CC(=O)Nc1nonc1-c1nnc(SCC(=O)Nc2ccccc2Cl)n1C	/	2.1%	15.6%	/
CC(C)Oc1ccc(CNC(=O)c2cccc(NC(=O)N3CCSc4ncccc43)c2)cc1	/	-3.8%	?	/
NC(=O)CC(NC(=O)c1ccc(Br)cc1)c1ccc(NC2CCCCC2)c([N+](=O)[O-])c1 (centres undefined)	-1.2	-9.2%	-3.3%	-2.0
COC(=O)c1ccc(NC(=O)C(c2ccccc2)N2Cc3ccccc3C2=O)cc1 (centres undefined)	/	-0.4%	1.2%	/
Nc1ccc(Oc2cccc(Oc3ccc(N)cc3)c2)cc1	-20.6	-6.4%	10µM*	-16.7
SMILES	Shiga inhibitor	Sm TGR inh	FMDV antiviral	CHX counter
Cc1ccc(/C=C/C(=O)Nc2ccc(Oc3ccccc3)cc2)o1	54.2	17.8µM*	-4.3%	25.8*
Cc1ccc(C(=O)n2c(=S)nc3ccccn32)cc1	54.0*	0.0%	/	48.8*
Cc1ccc2nc(COc3ccccc3NC(=O)c3ccccc3F)cc(=O)n2c1	/	9.9%	?	/
c1csc(-c2nnsc2-c2nc3ccccc3[nH]2)c1	45.3	1.0%	-26.9%	24.2
N=c1c(S(=O)(=O)c2ccc(Cl)cc2)cc2c(=O)n3ccccc3nc2n1CCc1ccccc1	9.2	-0.8%	/	4.0
CCSc1nnc(NC(=O)c2csc(C)c2)s1	48.8*	-2.5%	51.9%	16.9*
CCc1ccc(-c2cn(C3CCCCC3)c(=S)[nH]2)cc1	64.8	-0.3%	0.0%	18.3*
Cc1ccc(Cl)cc1NC(=O)C1CCN(S(=O)(=O)c2cccc3nonc23)CC1	/	3.5%	0.0%	/
COc1cccc(C2=Nn3c(nnc3-c3cc(OC)ccc3OC)SC2)c1	-1.6	/	/	-4.5
